# Screening data (PubChem BioAssay)
# RBX1-CUL1 inh = inhibitors of human ROC1-CUL1 ubiquitin ligase activity; E3 ubiquitin-protein ligase RBX1 (Homo sapiens) + Cullin-1 (Homo sapiens), P62877+Q13616; in vitro K48 di-Ub FRET, acceptor:donor ratio, 45 min; inhibition, % at 10 µM; 140,000 tested, 0.6% active; AID 1347404, 2020; in the data active = inhibition above about 25%
# Target sequence (P62877 whole entry, looked up): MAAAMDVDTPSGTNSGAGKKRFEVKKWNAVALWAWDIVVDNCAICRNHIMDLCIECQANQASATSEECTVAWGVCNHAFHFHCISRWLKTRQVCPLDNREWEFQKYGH
# Target sequence (Q13616 whole entry, looked up): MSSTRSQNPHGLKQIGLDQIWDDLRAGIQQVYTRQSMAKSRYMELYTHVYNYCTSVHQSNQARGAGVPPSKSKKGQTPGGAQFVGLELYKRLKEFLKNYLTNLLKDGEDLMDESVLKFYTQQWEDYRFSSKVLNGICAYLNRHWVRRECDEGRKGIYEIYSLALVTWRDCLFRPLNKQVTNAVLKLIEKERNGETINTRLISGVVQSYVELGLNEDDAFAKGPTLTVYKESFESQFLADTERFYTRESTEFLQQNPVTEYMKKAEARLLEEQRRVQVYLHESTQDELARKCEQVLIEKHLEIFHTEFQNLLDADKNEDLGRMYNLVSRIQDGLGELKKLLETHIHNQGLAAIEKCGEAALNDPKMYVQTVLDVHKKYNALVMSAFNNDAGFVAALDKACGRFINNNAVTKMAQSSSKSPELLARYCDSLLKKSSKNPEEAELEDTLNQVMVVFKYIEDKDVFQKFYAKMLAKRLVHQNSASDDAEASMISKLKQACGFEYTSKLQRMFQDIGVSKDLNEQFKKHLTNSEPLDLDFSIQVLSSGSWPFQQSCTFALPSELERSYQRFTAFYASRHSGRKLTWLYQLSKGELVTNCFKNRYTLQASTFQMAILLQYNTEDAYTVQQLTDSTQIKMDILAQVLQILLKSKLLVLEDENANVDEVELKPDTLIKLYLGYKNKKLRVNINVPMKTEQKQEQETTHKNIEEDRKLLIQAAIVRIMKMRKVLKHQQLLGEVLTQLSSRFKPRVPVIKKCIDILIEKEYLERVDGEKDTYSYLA
# Numbers stand for hits; . = inactive. The entries come from a sample that favours hits as a whole.
SMILES,RBX1-CUL1 inh
O=C1C(=Cc2ccc(N3CCCCCC3)o2)C(=O)c2ccccc21,.
CCCNS(=O)(=O)c1cc(C(=O)NC2CC2)ccc1OC,.
CCN=C1CC=CC=C(C(=O)/C=C/c2ccccc2OCC)C1=O,.
CC(C)N1CCC(C(=O)N2CCCC(CCc3cccc(F)c3)C2)CC1 (stereo not drawn),.
CC(C)(C)c1ccc(S(=O)(=O)Nc2ccc(Cl)cc2Cl)cc1,.
CC(NC(=O)c1cc([N+](=O)[O-])cc2c1-c1c(cc([N+](=O)[O-])cc1[N+](=O)[O-])C2=C(C#N)C#N)c1ccccc1 (stereo not drawn),39
COc1ccc(C2CC(=O)C3C(=NC(C)=C(C(=O)Nc4ccccn4)C3c3cccc(OC)c3)C2)cc1 (stereo not drawn),.
COc1cccc(C2OC3(C(=O)c4ccccc4C3=O)C3C(=O)N(c4ccc(Br)cc4)C(=O)C23)c1 (stereo not drawn),.
Cc1ccccc1N=C1CC=CC=CC1=O,.
COC(=O)c1ccc([C@H]2Nc3ccc(S(=O)(=O)Nc4ccc(C)cc4)cc3[C@H]3C=CC[C@H]32)cc1,.
CC1=NN(c2ccc(F)cc2)C(=O)C1=Cc1c(O)n(-c2ccccc2)c(=S)n(-c2ccccc2)c1=O,.
CC(C)N1C(=O)C(C=Nc2cc(Cl)c(Cl)cc2Cl)C(=O)N(Cc2ccco2)C1=O (stereo not drawn),.
CN=C1CC=CC=C(C(=O)/C=C/c2cc(C)ccc2C)C1=O,.
Nc1cnc(Br)cc1Br,.
N#Cc1c(N)nc(SCC(=O)c2ccc(O)c(O)c2)c(C#N)c1-c1ccc(OCc2ccccc2)cc1,.
N=C1NC(=O)/C(=C/c2c(F)cccc2Cl)S1,.
CCOC(=O)C(NC(=O)c1ccccc1Cl)(Nc1nnc(C)s1)C(F)(F)F (stereo not drawn),.
CC(/C=C1\SC(=S)N(c2cccc(C(=O)O)c2)C1=O)=C\c1ccccc1,66
O=C1C(Cl)=C(N2CCN(S(=O)(=O)c3ccc(F)cc3)CC2)C(=O)c2ccccc21,64
O=C1CC(CNC(=O)N2CCN(C(c3ccccc3)c3ccccc3)CC2)CN1Cc1ccccc1 (stereo not drawn),.
COc1cc(C2c3c(n[nH]c3-c3ccc4ccccc4c3)OC(=N)C2C#N)cc(OC)c1OC (stereo not drawn),.
NS(=O)(=O)c1ccc(NCc2ccccc2OCc2ccccc2F)cc1,.
CCOC(=O)/C(N)=N/NS(=O)(=O)c1ccc(C)cc1,.
C#CCOc1ccc(/C=C2\C(=O)N(c3ccc(C(=O)OCC)cc3)N=C2C(F)(F)F)cc1OCC,41
CC(=O)Oc1c(C#N)n(C(C)=O)c2ccccc12,.
SMILES,RBX1-CUL1 inh
CCN1CCCC(CN(C)C(=O)c2cc(NC(=O)COC)cc3nc(-c4cccnc4)n(CC)c23)C1 (stereo not drawn),.
CCc1n[nH]c2c1CN(Cc1cnn(-c3ccccc3Cl)c1)CC2,.
CS(=O)(=O)N1CCC(Oc2ccc(C(=O)N3CCCCCC3)cc2Cl)CC1,.
Cc1cc(Nc2ccc(Cl)cc2)c2c(N)ccc(C)c2n1,.
COc1cc(/C=N/NS(=O)(=O)c2ccccc2)ccc1OCc1ccc(Cl)cc1,.
Cc1ccccc1N=C1NC(=O)C(Cc2cccc([N+](=O)[O-])c2)S1 (stereo not drawn),.
c1ccc2oc(SCCCCCCSc3nc4ccccc4o3)nc2c1,.
O=C1NN(c2cccc(Cl)c2)C(=O)/C1=C/c1ccc(Br)cc1,60
CCN=C1CC=CC=C(C(=O)/C=C/c2ccccc2C)C1=O,73
CCn1ncc(/C=C/C(=O)c2ccccc2)c1C,.
O=C1C(=O)N(c2nnc(SCc3ccc(Cl)cc3)s2)C(c2cccs2)C1C(=O)c1cc2ccccc2o1 (stereo not drawn),45
O=c1nc2n(-c3cccc(C(F)(F)F)c3)c3cccc(Cl)c3cc-2c(=O)[nH]1,.
COC(=O)CNC(=O)c1coc(COc2cccc(C(F)(F)F)c2)n1,.
O=C(O)c1ccccc1SCCSc1nc2ccccc2o1,33.8
CCOc1cc(CNc2ccc(O)cc2)cc(Cl)c1OCc1ccccc1,.
Cc1ccc(/C=C/C(=O)C2C=CC=CC(=O)C2=O)c(C)c1 (stereo not drawn),.
Cc1cccc(NC(=O)/C(C#N)=C/c2ccc(-c3ccc(Br)cc3)o2)c1,.
CC(=O)NCCC1CCN(Cc2nc(-c3cccs3)oc2C)CC1,.
O=c1[nH]c(-c2cccc(CN3CCCC(Cn4ccnc4)C3)c2)nc2c1CCC2 (stereo not drawn),.
Cn1nc(C(=O)N2CCN(c3ccc(Cl)cc3)CC2)c2c1-c1ccccc1SC2,.
CCc1ccccc1NS(=O)(=O)c1ccc2c(c1)C(=O)C(C(=O)NC1CCCC1)C=N2 (stereo not drawn),.
CCOC(=O)NC(=S)Nc1cccc(C(F)(F)F)c1,.
CC(=C/c1ccccc1)/C=C1\SC(=S)N(C(C(=O)O)c2ccccc2)C1=O (stereo not drawn),105
COc1cc(/C=C2\SC(=O)N(c3ccc(Cl)cc3)C2=O)cc(Cl)c1O,63.2
O=C1c2ccccc2CSc2c(O)cccc21,.
SMILES,RBX1-CUL1 inh
COc1ccc(F)c(CC2(CCC(=O)N3CC4(C)CC3CC(C)(C)C4)CCC(=O)N2)c1 (stereo not drawn),.
CCOc1ccc(NS(=O)(=O)c2ccc(NC(=O)Nc3ccc(Cl)cc3)cc2)cc1,.
CC1CN(C(=S)SCCN2C(=O)c3ccccc3C2=O)CC(C)O1 (stereo not drawn),.
COC1=CC(=Cc2c(N)n3nc(-c4ccccc4Cl)sc3nc2=O)C=CC1=O,60
O=C1CCCc2ccc(Cl)cc21,.
O=C1C2ON(c3ccc(Cl)cc3)C(c3ccc(F)cc3)C2C(=O)N1c1ccccc1 (stereo not drawn),.
COc1cccc(CCC2CCCN(C(=O)C3CCOCC3)C2)c1 (stereo not drawn),.
O=C1NC(=S)N(c2cccc(Cl)c2Cl)C(=O)/C1=C/c1ccc(N2CCOCC2)cc1,29
CCOC(=O)C(NC(=O)c1ccccc1F)(Nc1ccc(F)cc1F)C(F)(F)F (stereo not drawn),.
CC1=NN(c2ccc(Br)cc2C)C(=O)C1C=Nc1c(C)nn(-c2ccc(C)c(C)c2)c1C (stereo not drawn),.
CN(C)/C=C1\C=C2C(=O)c3ccccc3N2C1=O,37.3
O=C1S/C(=C\c2cc(Br)cc(Cl)c2O)C(=O)N1Cc1ccc(F)cc1,39.9
C=CCNC(=S)NNC(=O)CCN1CCOCC1,.
COc1cccc(-c2cc(C(=O)O)c3c(ccc4ccccc43)n2)c1OCc1cccc(Cl)c1,.
CC(=O)c1ccc2c(c1)C1C=CCC1C(c1cccc(Cl)c1Cl)N2 (stereo not drawn),.
Cc1cccn2c(=O)c3cc(C(=O)Nc4cccnc4)n(C)c3nc12,.
CC(C)(CO)NCc1ccc(Cl)cc1,.
CC(=O)Nc1ccc(-n2c(C)ccc2C)cc1,.
CNC(=O)c1ccc(C2CCCN2Cc2cnc(-c3ccccc3)s2)s1 (stereo not drawn),.
Oc1ccc(NCc2ccc(Cl)cc2)cc1,94
C=CCn1c(=S)sc2c(N/N=C/c3cccnc3)ncnc21,.
N#CC1C(=N)S/C(=C/c2ccco2)C1=N (stereo not drawn),.
Cc1cc2c3c(c1)C1C=CCC1C(c1ccc(Br)cc1)N3CC1CC=CC21 (stereo not drawn),.
CCOC(=O)C1=C(C)N=c2s/c(=C\c3cc(I)c(O)c(OC)c3)c(=O)n2C1c1ccc(OC)cc1 (stereo not drawn),46.0
O=c1oc(=O)n(Cc2ccc(Cl)c(Cl)c2)c2ccccc12,.
COCc1ccc(CNC(C)c2cnc(-c3ccncc3)nc2C)o1 (stereo not drawn),.
